RAD54 inh: inhibitors of human RAD54 branch migration; RAD54 Holliday junction branch migration, FAM/BHQ fluorescence; Q92698; inhibition, % at 10.4 µM; 360,000 tested, 0.14% active;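 active means mean normalized replicate activity at least 40 and at least half of replicates scoring 40 or more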;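 further: 0% = median of neutral control wells and 100% = median of positive control wells; inhibitors cause a drop in the FAM fluorescence signal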
FID counter: counter-screen for HCV NS3 helicase inhibitors: DNA intercalator displacement | AID 1845 | DNA fluorescent intercalator displacement, fluorescence | inhibition, % at 7.9 µM | 290,000 tested, 0.17% active; in the data active means inhibition above about 37%;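 further: 0% = vehicle and 100% = reference compound; higher means more ethidium bromide displaced from hairpin DNA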
N-glyco inh: N-linked glycosylation inhibition | D54 ERlucT glycosylation luciferase reporter, 24 h; percent of 100 nM tunicamycin response | reporter increase, % at 12.5 µM | 360,000 tested, 0.23% active;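 active means mean luciferase reporter signal, scaled so untreated is 0 and the glycosylation-blocking control 100, at or above a set limit in every replicate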;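 further: luciferase carries N-glycosylation sites so blocking glycosylation raises the light; 0% = median of neutral control wells and 100% = median of 100 nM tunicamycin wells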
miR122 inh: inhibitors of miR-122 in Huh7 cells | activation (reporter increase), % at 12.5 µM | 340,000 tested, 0.3% active | Huh7 miR-122 Renilla luciferase sensor, 48 h; neutral wells = 0, positive control = 100;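 active means mean replicate activation score at least 90 and every replicate individually at or above 90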;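 further: higher luciferase means less miR-122 activity so hits act as miR-122 inhibitors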
RAD52 anneal inh: blocks human RAD52 DNA annealing | P43351 | recombinant RAD52 DNA annealing, FRET fluorescence | inhibition, % at 18.7 µM | 360,000 tested, 0.46% active | AID 651710;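 active means every replicate showing at least 50% inhibition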
Target sequence (P43351 whole entry, looked up): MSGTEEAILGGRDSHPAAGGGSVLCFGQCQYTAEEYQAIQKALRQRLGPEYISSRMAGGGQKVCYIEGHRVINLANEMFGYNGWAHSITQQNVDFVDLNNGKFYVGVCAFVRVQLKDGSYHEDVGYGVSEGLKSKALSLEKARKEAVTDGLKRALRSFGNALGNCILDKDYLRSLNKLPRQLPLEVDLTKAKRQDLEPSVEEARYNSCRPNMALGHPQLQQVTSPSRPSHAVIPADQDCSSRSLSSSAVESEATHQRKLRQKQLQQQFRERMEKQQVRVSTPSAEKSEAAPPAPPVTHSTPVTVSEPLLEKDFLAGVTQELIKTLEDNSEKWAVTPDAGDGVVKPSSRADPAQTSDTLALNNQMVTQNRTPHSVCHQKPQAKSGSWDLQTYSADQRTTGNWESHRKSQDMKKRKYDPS
CendR NRP1 mod: modulators of CendR peptide binding to human neuropilin-1; O14786; FAM-RPARPAR peptide binding to NRP-1, fluorescence polarization; 360,000 tested, 0.85% active; AID 602438; inhibition, % at 25 µM;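 active means inhibition or corrected inhibition above about 18%, plus a signal ratio from 0.5 to 1.5, limit read from the data, passing the limit was not always enough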
Numbers without * were called inactive; [ ] = remark or other dose. Compounds with a hit are over-represented: about 1.5% of the library has one in this group of screens.

O=C(O)[C@H]1[C@H](CO)[C@H]2Cn3c(ccc(-c4cccnc4)c3=O)[C@@H]1N2S(=O)(=O)c1ccccc1F was read as RAD54 inh 14, miR122 inh 3[16.7 µM] and RAD52 anneal inh -4.
CN(C)c1ccc(N=Cc2c(O)n(CCC3=CCCCC3)c(=O)[nH]c2=O)cc1 was read as RAD54 inh -5, FID counter 2, N-glyco inh 1, miR122 inh -11 and CendR NRP1 mod 61*.
CN(C)CC#Cc1ccc([C@@H]2[C@@H](CO)N3CCCCN(C(=O)Cc4ccccn4)C[C@H]23)cc1 was read as RAD54 inh -11, miR122 inh 4[16.7 µM] and RAD52 anneal inh 61*.
For O=c1c2ccccc2nc(/C=C/c2ccc([N+](=O)[O-])o2)n1-c1ccc(O)cc1 the results were FID counter -7, N-glyco inh -18, miR122 inh 95*, RAD52 anneal inh -54 and CendR NRP1 mod -106.
Screening O=c1[nH]c2cc(Cl)ccc2n1C1CCN(Cc2ccc(-c3nc4ccccc4nc3-c3ccccc3)cc2)CC1 returned RAD52 anneal inh -17.
CCCN1[C@@H]2Cn3c(cccc3=O)[C@H]1[C@@H](C(=O)N(C)C)[C@@H]2CO was read as RAD54 inh 9 and RAD52 anneal inh -1.
For COc1ccc(OC(=O)N(C)C)c(CN(C)C)c1 the results were RAD54 inh 2, FID counter 3, N-glyco inh -2, miR122 inh 3 and CendR NRP1 mod 27*.
For O=C(Cc1ccncc1)N1CCCCN2[C@H](CO)[C@H](c3ccc(C#Cc4ccccc4F)cc3)[C@@H]2C1 the results were RAD54 inh -10 and miR122 inh 37[16.7 µM].
Screening COC(=O)[C@@H]1[C@@H](CO)[C@@H]2Cn3c(ccc(-c4ccccc4F)c3=O)[C@H]1N2CC1CCCC1 returned RAD54 inh 6 and RAD52 anneal inh -8.
`CN1CCC(N(C)c2nc(-c3ccc([N+](=O)[O-])cc3)nc3ccccc23)CC1` gave FID counter 46*, N-glyco inh 2, miR122 inh -25 and CendR NRP1 mod 10.
`O=C(Cc1ccccn1)N1CCCCN2[C@H](C1)[C@@H](c1ccc(C#Cc3ccccc3)cc1)[C@@H]2CO` gave RAD54 inh -6, miR122 inh -13[16.7 µM] and RAD52 anneal inh -38.
For Clc1cccc(N2Cc3cc(-c4ccccc4)ccc3-n3nncc3C2)c1 the results were RAD54 inh -2, N-glyco inh 40*, miR122 inh 8, RAD52 anneal inh -9 and CendR NRP1 mod -130.
`CC(C)c1ccc(N2C(=O)NC(=O)/C(=C/C=C/c3ccco3)C2=O)cc1` gave FID counter -21, N-glyco inh inconclusive and CendR NRP1 mod -177.
CCOC(=O)c1ccccc1C(=O)OCC was read as RAD54 inh -15, N-glyco inh 1, miR122 inh -7, RAD52 anneal inh 2 and CendR NRP1 mod 44*.
For O=S(=O)(NC1CCCC1)OCC(Cl)(Cl)Cl the results were RAD54 inh 0, FID counter -11, N-glyco inh -1, miR122 inh 10, RAD52 anneal inh -17 and CendR NRP1 mod 9.
CCN1CCN(S(=O)(=O)c2ccc(Cl)nc2)CC1 was read as FID counter 6, N-glyco inh -1, miR122 inh 1 and CendR NRP1 mod 28*.
`COc1ccc(C(=O)C(C)(C)NO)cc1` gave RAD54 inh -8, FID counter 0, N-glyco inh 2, miR122 inh -6 and CendR NRP1 mod 29*.
For CCN(CC)C(=O)c1ccc(NC(=O)c2cc(S(=O)(=O)N3CCCCCC3)ccc2OC)cc1 the results were RAD54 inh 6, N-glyco inh -5, RAD52 anneal inh -5 and CendR NRP1 mod 1.
`N#Cc1cccc(-c2ccc([C@H]3[C@@H](CO)N4CCCCN(C(=O)Cc5ccccc5)C[C@H]34)cc2)c1` gave RAD54 inh 6, miR122 inh -13[16.7 µM] and RAD52 anneal inh -43.

From PubChem
